Screens deposited in PubChem by National Center for Advancing Translational Sciences (NCATS).
This is one part of a sample in which hits are shown more often than they occur.
CHX counter: counter-screen hit for Shiga toxin inhibitors, cycloheximide; cell reporter, cycloheximide protein synthesis inhibition counterscreen; max response, %; 300,000 tested, 12% active; AID 2314; in the data active = max response mostly above about 13%, no sharp cut-off; inactive = mostly below about 14%; also: read at 38.3 µM for the half of the compounds with a filed dose; 0% is about no effect
NS1 inh: inhibitors of influenza NS1 protein function. 270,000 tested, 0.4% active. Potency, µM (doses to about 46.1 µM), for inactives: top-dose activity, positive = more growth; calls by dose curve; also: potency is read from the fitted curve at half-maximal effect; actives are rising curves; nearly all actives have a fitted effect of over 50% in size
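Growth recovery, yeast-based: influenza A NS1 expressed in S. cerevisiae causes slow growth, and suppressors are detected by OD600. The parent strain without NS1 is used as positive control.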
SARS PLpro yeast: inhibitors of SARS-CoV papain-like protease in yeast; S. cerevisiae expressing SARS-CoV PLpro, growth rescue; Potency, µM (highest dose often 32.9 µM), without a hit: at the top dose activity, positive = growth rescue, most hits filed as activators; 330,000 tested, 0.19% active; calls by dose curve; also: potency is read from the fitted curve at half-maximal effect; 0% is about no effect; nearly all actives have a fitted effect of over 55% in size
Shiga inhibitor: Shiga toxin inhibition; Vero cells, Shiga toxin protein synthesis inhibition reporter; inhibition, % at 38.7 µM; 290,000 tested, 9.2% active; AID 2315; in the data active = inhibition mostly above about 28%, no sharp cut-off; inactive = mostly below about 43%; also: 0% is about no effect
LmPK inh: LmPK (Leishmania mexicana) enzyme inhibition. purified LmPK, Kinase-Glo ATP luminescence, 1 h. Potency, µM (top dose mostly 57.5 µM), for the others: top-dose activity change, negative = inhibition, most hits filed as inhibitors. 290,000 tested, 0.37% active; also: potency is read from the fitted curve at half-maximal effect; % is scaled to controls: 0 for no effect and ±100 for the full control effect
Target sequence (Q27686 whole entry, looked up): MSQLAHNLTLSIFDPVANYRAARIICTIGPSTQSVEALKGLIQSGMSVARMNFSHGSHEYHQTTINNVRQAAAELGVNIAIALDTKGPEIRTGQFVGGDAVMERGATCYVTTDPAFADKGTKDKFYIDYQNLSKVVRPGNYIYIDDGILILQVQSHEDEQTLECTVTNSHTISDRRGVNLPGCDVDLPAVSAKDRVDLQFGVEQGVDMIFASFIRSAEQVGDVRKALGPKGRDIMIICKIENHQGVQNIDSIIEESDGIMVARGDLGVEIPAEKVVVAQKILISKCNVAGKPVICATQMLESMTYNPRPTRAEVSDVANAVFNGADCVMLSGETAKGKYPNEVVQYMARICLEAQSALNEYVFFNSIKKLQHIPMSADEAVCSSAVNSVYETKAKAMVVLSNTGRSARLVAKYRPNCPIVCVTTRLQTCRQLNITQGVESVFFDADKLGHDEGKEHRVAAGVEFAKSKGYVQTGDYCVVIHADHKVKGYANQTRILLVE
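Kinase-Glo luminescence read after 1 h RT reaction of 0.1 nM LmPK with 0.5 mM PEP and 0.1 mM ADP. Activity scaled between uninhibited and enzyme-free controls.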
TbPYK inhibitor: T. brucei pyruvate kinase inhibition; Q57TT1; TbPYK enzyme, Kinase-Glo Plus ATP luminescence, 45 min; Potency, µM (top dose mostly 76.8 µM), for inactives: top-dose activity, negative = inhibition, usual class: inhibitors; 410,000 tested, 0.12% active; AID 624173; also: potency is read from the fitted curve at half-maximal effect; % is scaled to controls: 0 for no effect and ±100 for the full control effect; nearly all actives have a fitted effect of over 50% in size
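Screened from lowest to highest concentration, compounds were pinned into TbPYK/substrate mixtures, and ADP (130 uM final) was added. Plates sat at room temperature for 45 min prior to Kinase-Glo Plus detection by luminescence.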
Active calls of the source: *; ? = inconclusive; nt = no result given; ! = not active in a repeat. Unless noted, calls follow the shape of the dose curve; as a rule, active = well fitted curve in the direction sought with a large enough effect; inconclusive = small, poorly fitted or top-dose-only effect, or another doubt; inactive = no such curve, though single readings can be large; an effect the other way counts as inactive or inconclusive.

SMILES	CHX counter	NS1 inh	SARS PLpro yeast	Shiga inhibitor	LmPK inh	TbPYK inhibitor
CNC(=O)c1c(Cl)cnn1-c1ccc(C)cc1	21.2*	3.8%	1.0%	55.4*	-4.6%	-4.1%
O=C(Nc1ccccc1)Nc1cccc(C(F)(F)F)c1	29.8*	nt	-5.4%	80.2*	1.1%	0.7%
O=C(NC(=S)NNC(=O)c1ccccc1O)c1ccc(F)cc1	6.0	-65.6%	3.0%	nt	6.6%	-10.0%
CCOC(=O)c1sc(NN=C(C(=O)OC)C(=O)OC)c(C(=O)OCC)c1C	6.6	-2.3%	-6.3%	31.9*	-15.9%	-9.2%
CNc1nnc(CSc2nc(C)cc(C)n2)s1	-2.3	7.6%	0.9%	-6.8	0.4%	-6.2%
O=C(c1cccs1)N(CCN1CCCCC1)CC1CCCN(C2CCCC2)C1 (configuration not stated)	35.9*	?	-3.5%	52.6*	4.9%	-2.2%
CCOC(=O)c1cnc2c(cnn2CC)c1NN=C(C)C	nt	-5.9%	nt	nt	nt	1.7%
CC(=O)Nc1cccc(C(=O)/C=C/c2ccc(/C=C/C(=O)c3cccc(NC(C)=O)c3)cc2)c1	35.4*	10.4%	-4.0%	45.3	-0.5%	nt
O=C(c1nn2c(C(F)(F)F)cc(-c3cccs3)nc2c1Cl)N1CCCc2ccccc21	47.9*	1.2%	-2.3%	79.8*	-1.1%	3.1%
COC(=O)c1cccc(-n2cnnn2)c1	-2.6	2.6%	5.7%	-3.4	-0.2%	5.7%
C=CCn1c(C)cc(C(=O)COc2ccc(C)nc2[N+](=O)[O-])c1C	74.7*	-4.1%	-5.0%	98.0*	2.6%	-12.5%
Cc1occc1C(=O)O/N=C(\N)c1ccc(Cl)cc1	66.1*	-72.7%	-20.8%	135.9*	-19.8%	-3.2%
Cc1[nH]c2ccccc2c1/C=N/Nc1cccc(C(=O)O)c1	61.4*	5.8%	-2.0%	128.1*	-2.8%	-12.2%
Cc1ccc(Cc2c(C3CCCCC3)nc3cc(C)c(Br)c(C)n23)cc1	nt	nt	nt	nt	nt	-7.1%
CCC(C)N(C(=O)CSc1nnc(-c2ccco2)n1C)C1CCS(=O)(=O)C1 (configuration not stated)	nt	nt	1.6%	nt	nt	2.5%
COc1ccccc1Cc1c(C2CCCCC2)nc2c3ccccc3ccn12	nt	nt	nt	nt	nt	6.2%
O=C(c1cn(-c2ccccc2)nc1-c1ccccc1)N1CCN(c2ccccn2)CC1	23.0*	-19.1%	-0.3%	29.1	-0.7%	-1.4%
CC1=NN(C(=O)c2cccnc2)C(O)(C(F)(F)F)C1 (configuration not stated)	-0.8	nt	-2.3%	-10.5	-0.7%	-1.9%
Cc1nnsc1SCCNC(=O)Nc1ccc(Cl)cc1	23.7*	-36.0%	-1.7%	81.8*	2.0%	0.0%
COc1ccc(C(=O)COC(=O)c2ccn(C)n2)cc1	42.4*	-4.4%	-3.3%	104.3*	-15.5%	9.8%
CCn1c(=O)c(C(=O)Nc2ccccn2)c(O)c2ccccc21	2.7	-1.4%	-0.9%	1.8	2.2%	-3.7%
CCc1ccc(OCC(=O)N2CCc3ccccc32)cc1	34.5*	-29.5%	-6.0%	96.3*	0.3%	0.0%
CCOC(=O)c1cc(NC(=O)C2CCCO2)cc(C(=O)OCC)c1 (configuration not stated)	0.7	-33.9%	4.2%	-7.5	1.9%	-37.7%
COc1cccc2c(Cl)c(CC=C(Cl)Cl)c(C)nc12	0.4	-6.3%	-2.3%	1.7	-2.2%	1.1%
O=C(Cc1cccs1)N1CCN(c2nc(-c3ccc(Cl)cc3)cs2)CC1	-5.1	-8.3%	-14.8%	-4.6	2.4%	-17.1%
COCCNc1nc(Nc2ccccc2Cl)c2sccc2n1	nt	nt	nt	nt	nt	1.9%
CN(C)S(=O)(=O)c1cccc(-c2csc(N/N=C/c3ccco3)n2)c1	13.7*	?	0.1%	21.6	-4.5%	2.8%
Cc1ccc(S(=O)(=O)NCCc2cn3ccsc3n2)c(C)c1	nt	nt	nt	nt	nt	0.5%
NC(=O)c1c(NC(=O)c2cccnc2Cl)sc2c1CCCC2	2.6	-21.6%	-11.5%	14.9	4.0%	5.0%
CC1(C(=O)NS(=O)(=O)C2CC2)CCCN(C(=O)c2cc3ccccc3s2)C1 (configuration not stated)	nt	nt	nt	nt	nt	-3.4%
